# Source: PubChem BioAssay (EPA / NIEHS)
# Values joined by “and” are separate entries in the source; they are usually repeats but may differ in a detail not shown here. Equal values may be shown once. Inconclusive results are not listed. The source holds several records for some structures; these can differ, active in one and inactive in another. Active and inactive are the calls of the source. Rule for the calls, unless noted: active = hit-call score of the fitted dose curve at least 0.9, where 1 is the maximum; inconclusive = response in the unintended direction; inactive = score below 0.9.
# Experiments:
# [1] = tested on: Thyroperoxidase (TPO), gene 54314; assay: CCTE_Simmons_AUR_rTPO: CCTE's Amplex UltraRed Assay for Thyroperoxidase (TPO) Inhibition, Simmons Lab (AID 2283662);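 for AC50: potency for loss of signal meaning inhibition of peroxidase activity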
# Summary of the method: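 Endpoint is decreased Amplex UltraRed fluorescence after a 30-min, 37C reaction of rat thyroid microsomes with 300 uM H2O2. Eight test concentrations (5 nM–87.5 uM final) in 0.5% DMSO, three biological replicates each.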
# [2] = CCTE_Simmons_CellTiterGLO_HEK293T: Viability Assessment in CCTE's Assays for Thyroperoxidase (TPO) Inhibition, Simmons Lab (AID 2283665);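 for AC50: cells exposed to compound for 24 h before readout; actives reduce ATP signal below DMSO vehicle meaning cytotoxicity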
# Summary of the method: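 HEK293T, 10 000 cells/well, DMEM + 1% FBS; 8-pt titration 5 nM–87.5 uM [final], 0.5% DMSO; 24 hr, 37C, 5% CO2; CellTiter-Glo luminescence; n=3 biological replicates.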
# [3] = CEETOX_H295R_MTT_cell_viability: Viability Assessment in the CeeTox HT-H295R MTT Assay (AID 2283718; active = hit-call score of the fitted dose curve at least 0.9, where 1 is the maximum; inactive = score below 0.9)
# Summary of the method: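 MTT reduction (0.5 mg/ml, 4 h at 37 C; absorbance at 570 and 650 nm) gave viability as background-corrected percent change versus controls. H295R cells had 48 h forskolin (10 uM) prestimulation, then 48 h chemical exposure at 0.1% DMSO.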
# [4] = molecular target: Luciferin 4-monooxygenase (Photinus pyralis) (UniProt P08659); assay: CCTE_Simmons_QuantiLum_inhib_2: CCTE's Firefly Luciferase Inhibition Assay, Simmons Lab (AID 2283767);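 for AC50: potency for inhibitors that lower luciferase luminescence relative to DMSO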
# Summary of the method: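 Luminescence loss relative to DMSO vehicle defines inhibition; detection reagent containing 150 uM D-luciferin and 147 uM dATP (final, pH 7.8) is injected immediately before each read. Enzyme is preincubated with an 8-point titration (5 nM–87.5 uM final) for 30 min at 37C.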
# [5] = Tanguay_ZF_120hpf_CFIN_legacy: (Legacy) Oregon State University Tanguay Lab 120 Hour Post-fertilization zebrafish Assay for Caudal Fin Malformation (AID 2283649)
# Summary of the method: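 Single dechorionated 5D wild-type embryos are dosed at 6 hpf (final DMSO 0.64%) and held statically at 28C. Caudal fin malformation is recorded as present or absent at 120 hpf under brightfield, excluding dead embryos.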
# [6] = Tanguay_ZF_120hpf_PIG_legacy: (Legacy) Oregon State University Tanguay Lab 120 Hour Post-fertilization zebrafish Assay for Pigmentation Malformation (AID 2283650)
# Summary of the method: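 Pronase dechorionation at 4 hpf; embryos plated at 6 hpf, one per well; static exposure, sealed and foil-covered, 28C, to 120 hpf; pigmentation read by brightfield, binary; DMSO 0.64% baseline, 5uM trimethyltin chloride positive control.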
# [7] = Tanguay_ZF_120hpf_CIRC_legacy: (Legacy) Oregon State University Tanguay Lab 120 Hour Post-fertilization zebrafish Assay for Circulatory Malformation (AID 2283651)
# Summary of the method: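 Read-out: presence or absence of circulatory malformation at 120 hpf, scored by brightfield microscopy, fitted in the gain-of-signal direction against DMSO baseline. Wild-type 5D larvae were exposed from 6 hpf after enzymatic chorion removal.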
# [8] = Tanguay_ZF_120hpf_SWIM_legacy: (Legacy) Oregon State University Tanguay Lab 120 Hour Post-fertilization zebrafish Assay for Swim Bladder Malformation (AID 2283654);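 note: swim bladder malformation in each larva scored yes or no under brightfield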
# Summary of the method: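 Embryos lacking chorions were exposed individually and statically to test chemical from 6 to 120 hpf at 28C, with 0.64% DMSO as vehicle. At 120 hpf, swim bladder malformation was recorded as present or absent by brightfield microscopy.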
# [9] = Tanguay_ZF_120hpf_TRUN_legacy: (Legacy) Oregon State University Tanguay Lab 120 Hour Post-fertilization zebrafish Assay for Truncated Body (AID 2283655)
# Summary of the method: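 Single dechorionated zebrafish embryos received test chemical from 6 hpf in 0.64% DMSO, kept at 28C. At 120 hpf, brightfield inspection noted any truncated body.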
# [10] = Tanguay_ZF_120hpf_NC_legacy: (Legacy) Oregon State University Tanguay Lab 120 Hour Post-fertilization zebrafish Assay for Notochord and Tail Malformation (AID 2283656)
# Summary of the method: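 Dechorionated Tropical 5D wild-type zebrafish embryos, one per well from 6 hpf, statically exposed to 120 hpf at 28C in 0.64% DMSO final. Notochord distortion scored present/absent by brightfield; dead embryos excluded.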
# [11] = Tanguay_ZF_120hpf_TR_legacy: (Legacy) Oregon State University Tanguay Lab 120 Hour Post-fertilization zebrafish Assay for Touch Response (AID 2283667)
# Summary of the method: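 5D WT embryos; static exposure to 120 hpf, 28C, sealed/dark; DMSO 0.64% v/v final. TR scored present/absent; dead embryos excluded. Pos ctrl 5uM trimethyltin chloride.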
# [12] = CCTE_Padilla_ZF_144hpf_TERATOSCORE: (Legacy) CCTE's 144 Hour Post-fertilization zebrafish Assay Teratoscore, Padilla Lab (AID 2283679; active = hit-call score of the fitted dose curve at least 0.9, where 1 is the maximum; inactive = score below 0.9;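 note: zebrafish embryos with chorions exposed by immersion from 6-8 hpf to 5 dpf with daily renewal; teratogenicity score from eye scoring of death hatching and malformations at 144 hpf; higher score means more developmental defects relative to DMSO baseline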)
# Summary of the method: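 Larvae scored by eye at 144 hpf for death, hatching and malformations after a day in clean Hanks'. Before that, daily-renewed exposure at 80 uM (0.4% DMSO, 26C) from roughly 6-8 hpf through 5 dpf, 4 embryos per chemical.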
# [13] = Tanguay_ZF_120hpf_ActivityScore_legacy: (Legacy) Oregon State University Tanguay Lab 120 Hour Post-fertilization zebrafish Assay Score for Activity (AID 2283742)
# Summary of the method: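 Embryos are staged, enzymatically dechorionated at 4 hpf, placed individually at 6 hpf, then held in test chemical (0.64% DMSO) at 28C until 120 hpf. Mortality and malformations are scored by brightfield, with non-mortality endpoints skipped for dead embryos.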
# [14] = STM_H9_OrnithineISnorm_perc: Stemina devTOX quickPredict H9 human embryonic stem cell (hESC)-based Assay for Ornithine (ORN) Metabolite Biomarker, Normalized (AID 2283712; active = hit-call score of the fitted dose curve at least 0.9, where 1 is the maximum; inactive = score below 0.9;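 note: ornithine released into spent medium during last day measured by mass spectrometry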)
# Summary of the method: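 H9 human embryonic stem cells kept pluripotent receive test chemical over 72 h, refreshed daily by media exchange. Media from the closing 24 h is deproteinized and analysed by UPLC-HRMS on an amide column; ornithine signal is scaled to labelled standard and vehicle.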
# [15] = STM_H9_CystineISnorm_perc: Stemina devTOX quickPredict H9 human embryonic stem cell (hESC)-based Assay for Cystine (CYSS) Metabolite Biomarker, Normalized (AID 2283713; active = hit-call score of the fitted dose curve at least 0.9, where 1 is the maximum; inactive = score below 0.9)
# Summary of the method: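 H9 hESC, pluripotent; compound 72h, re-dosed q24h with medium change. Last-24h medium → 40% acetonitrile deproteinization → UPLC-HRMS. CYSS area / C13-CYSS standard, then % of 0.1% DMSO median.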
# [16] = STM_H9_OrnCyssISnorm_ratio: Stemina devTOX quickPredict H9 human embryonic stem cell (hESC)-based Assay for Ornithine (ORN):Cystine (CYSS) Ratio (AID 2283714)
# Summary of the method: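 Steps: H9 hESCs in pluripotent state dosed 72h, medium plus compound renewed every 24h; conditioned medium from the final 24h deproteinized in 40% acetonitrile; ORN and CYSS quantified by UPLC-HRMS with C13 spike-ins; ratio relative to vehicle.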
# [17] = tested on: zebrafish Androgen Receptor (AR), gene 100005148; assay: ATG_zfAR_XSP1: Attagene TRANS-FACTORIAL Multi-Species (XSP1) HepG2 Assay for zebrafish Androgen Receptor (AR) (AID 2283771)
# Summary of the method: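 HepG2 cells were transiently transfected with a zebrafish AR-GAL4 reporter system and partially stimulated with 3 nM 6-alpha-fluorotestosterone. Reporter mRNA was measured after 24 h dosing by RT-PCR with capillary electrophoresis, and gain-of-signal was fitted relative to DMSO.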
# [18] = molecular target: zebrafish Estrogen Receptor (ESR1), esr1 (gene 259252) (UniProt P57717); assay: ATG_zfER1_XSP1: Attagene TRANS-FACTORIAL Multi-Species (XSP1) HepG2 Assay for zebrafish Estrogen Receptor (ESR1) (AID 2283772)
# Summary of the method: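 Reporter mRNA induction, gauged via RT-PCR/capillary electrophoresis fluorescence relative to DMSO controls, in HepG2 cells transiently carrying GAL4-UAS reporter units; 24 h dosing.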
# [19] = tested on: zebrafish Estrogen Receptor (ESR2B), gene 317733; assay: ATG_zfER2b_XSP1: Attagene TRANS-FACTORIAL Multi-Species (XSP1) HepG2 Assay for zebrafish Estrogen Receptor (ESR2B) (AID 2283773)
# Summary of the method: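 Gain-of-signal endpoint relative to DMSO: reporter transcript levels quantified by RT-PCR and capillary electrophoresis after 24 h compound exposure of HepG2 cells expressing a zebrafish ER2b-Gal4 chimera.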
# Sequence of Luciferin 4-monooxygenase (Photinus pyralis) (P08659 whole entry, looked up): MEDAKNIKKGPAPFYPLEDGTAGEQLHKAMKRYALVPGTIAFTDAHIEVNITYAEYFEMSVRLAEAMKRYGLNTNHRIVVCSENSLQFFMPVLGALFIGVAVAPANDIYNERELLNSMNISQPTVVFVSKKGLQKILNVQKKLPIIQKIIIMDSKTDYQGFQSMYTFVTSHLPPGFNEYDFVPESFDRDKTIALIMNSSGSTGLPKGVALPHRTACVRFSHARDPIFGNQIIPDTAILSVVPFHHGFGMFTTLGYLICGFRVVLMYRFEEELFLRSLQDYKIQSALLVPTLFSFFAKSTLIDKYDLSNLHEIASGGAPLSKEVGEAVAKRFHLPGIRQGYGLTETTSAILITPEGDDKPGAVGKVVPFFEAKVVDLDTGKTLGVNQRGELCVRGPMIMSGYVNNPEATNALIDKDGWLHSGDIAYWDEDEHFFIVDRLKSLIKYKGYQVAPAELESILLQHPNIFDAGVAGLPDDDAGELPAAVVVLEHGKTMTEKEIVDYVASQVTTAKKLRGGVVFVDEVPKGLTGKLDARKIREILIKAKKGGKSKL
# Sequence of zebrafish Estrogen Receptor (ESR1), esr1 (gene 259252) (P57717 whole entry, looked up, the tested form may be a part): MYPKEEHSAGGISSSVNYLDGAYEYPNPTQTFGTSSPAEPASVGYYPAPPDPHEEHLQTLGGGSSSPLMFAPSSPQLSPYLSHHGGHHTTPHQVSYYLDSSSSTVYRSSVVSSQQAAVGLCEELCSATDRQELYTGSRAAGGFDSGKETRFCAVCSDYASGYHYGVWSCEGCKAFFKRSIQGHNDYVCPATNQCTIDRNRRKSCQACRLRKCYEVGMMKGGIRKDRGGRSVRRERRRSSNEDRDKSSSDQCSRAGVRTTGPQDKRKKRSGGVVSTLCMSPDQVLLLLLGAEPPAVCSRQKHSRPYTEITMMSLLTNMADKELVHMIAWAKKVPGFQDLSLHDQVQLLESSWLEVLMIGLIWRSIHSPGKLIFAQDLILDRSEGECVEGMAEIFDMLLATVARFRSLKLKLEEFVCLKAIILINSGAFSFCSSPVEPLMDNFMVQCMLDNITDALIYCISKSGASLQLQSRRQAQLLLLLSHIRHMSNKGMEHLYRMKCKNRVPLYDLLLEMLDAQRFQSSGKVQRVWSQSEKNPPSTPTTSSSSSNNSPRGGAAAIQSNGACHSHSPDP
structure (smiles),measurement,setting,value
CC(C)(C)c1cccc(O)c1,AC50,[1],18.9 µM (active)
same,outcome,[2],inactive
same,outcome,[3],inactive
same,outcome,[4],inactive
CCCCCCCCCCCCOCCOS(=O)(=O)O,AC50,[1],50.8 µM (active)
same,AC50,[2],78.3 µM (active)
same,outcome,[4],inactive
CCCc1ccc(O)cc1,outcome,[1],inactive
same,AC50,[2],87.9 µM (active)
same,outcome,[3],inactive
same,outcome,[4],inactive
O=C(O)CS,outcome,[1],inactive
same,outcome,[2],inactive
same,outcome,[4],inactive
CC(=O)Nc1cc(S(=O)(=O)O)cc2cc(S(=O)(=O)O)c(N=Nc3ccccc3)c(O)c12,AC50,[1],40.8 µM (active)
same,AC50,[2],17.3 µM (active)
same,AC50,[4],21.2 µM (active)
C[C@]12CC[C@@H]3c4ccc(O)cc4CC[C@H]3[C@@H]1CC[C@@H]2O,outcome,[5],inactive
same,outcome,[6],inactive
same,outcome,[7],inactive
same,outcome,[8],inactive
same,outcome,[9],inactive
same,outcome,[10],inactive
same,AC50,[1],4.86 µM (active)
same,outcome,[2],inactive
same,outcome,[11],inactive
same,AC50,[12],12 µM (active)
same,outcome,[3],inactive
same,outcome,[13],inactive
same,outcome,[4],inactive
CCC(C)(C)C1CCC(=O)CC1,AC50,[1],39.3 µM (active)
same,outcome,[2],inactive
same,outcome,[4],inactive
COC(=O)c1ccc(C(=O)OC)cc1,outcome,[5],inactive
same,outcome,[7],inactive
same,AC50,[8],12.3 µM (active)
same,outcome,[9],inactive
same,outcome,[10],inactive
same,AC50,[12],4.57 µM (active)
same,outcome,[14],inactive
same,outcome,[15],inactive
same,outcome,[16],inactive
same,outcome,[3],inactive
same,AC50,[13],77.4 µM (active)
CCCc1ccc(N)cc1,AC50,[1],0.0301 µM (active)
same,outcome,[2],inactive
same,outcome,[4],inactive
CC/C(=C(\c1ccccc1)c1ccc(OCCN(C)C)cc1)c1ccccc1,outcome,[5],inactive
same,outcome,[6],inactive
same,outcome,[7],inactive
same,outcome,[8],inactive
same,outcome,[9],inactive
same,outcome,[10],inactive
same,AC50,[1],24.2 µM (active)
same,outcome,[1],inactive
same,AC50,[2],8.72 µM (active) and 6.64 µM (active)
same,outcome,[11],inactive
same,AC50,[12],1.43 µM (active) and 1.58 µM (active)
same,outcome,[3],inactive
same,AC50,[13],31.1 µM (active)
same,outcome,[13],inactive
same,outcome,[4],inactive
same,outcome,[17],inactive
same,outcome,[18],inactive
same,outcome,[19],inactive
CCCCOCCOCCO,outcome,[5],inactive
same,outcome,[6],inactive
same,outcome,[7],inactive
same,outcome,[8],inactive
same,outcome,[9],inactive
same,outcome,[10],inactive
same,outcome,[11],inactive
same,outcome,[13],inactive
c1ccc2scnc2c1,outcome,[2],inactive
O=C(O)c1ccccc1O,AC50,[15],1490 µM (active)
